ARNT-TACC3 inh: ARNT/TACC3 interaction disruption; hit rate 0.66% among 390,000; Q9Y6A5; AID 623870; inhibition, % at 9.99 µM; AlphaScreen His-ARNT PAS-B/GST-TACC3 binding, luminescence; TACC3 fragment carries E629A point mutation;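 active = mean inhibition of replicates at least 50% and at least half of replicates each reaching 50%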
PvdQ inh: P. aeruginosa PvdQ acylase inhibition | inhibition, % at 10 µM | hit rate 0.063% among 340,000 | purified PvdQ acylase, fluorescence plate reader | AID 488965; in the data active = inhibition above about 30%, passing the limit was not always enough
CFTR F508del cor: CFTR F508del correction in bronchial cells; hit rate 0.36% among 350,000; CFBE cells, YFP halide quenching; stimulated with forskolin plus potentiator P3; % fluorescence drop versus neutral controls; activity (quench increase), % at 7.58 µM;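 active = mean added fluorescence quench of at least 8% versus neutral control, with both replicates also reaching 8%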;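 note: cells transiently co-express mutant CFTR-F508del with the halide-sensitive YFP; corrector assay measuring rescue of mutant channel to the surface after 24 h compound exposure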
Ecoli rRNA inh: selective bacterial rRNA inhibition in E. coli. E. coli WT GFP vs humanized-ribosome RFP mutants, fluorescence, 24 h; active compounds read low; DMSO median 0, no signal -100. GFP signal change (wild-type ribosome), % (concentration not given with the values). hit rate 1.6% among 350,000. AID 720706;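 active = significant combined selectivity score with lowered wild-type GFP, culture density cut under 30%, mutant RFP and density less affected; inactive = any of these conditions unmet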
ERAP1 inh: ERAP1 (human) enzyme inhibition | inhibition, % at 10.7 µM | Q9NZ08 | recombinant ERAP1, Leu-AMC fluorescence, 60 min | hit rate 0.15% among 340,000;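 active = mean replicate inhibition of at least 30%, or all replicates individually reaching that 30% level; inactive = mean below 30% and not every replicate reaching it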
AlphaScreen ctr: AlphaScreen artifact in ARNT/TACC3 counter-screen | His-ARNT PASB-GST AlphaScreen artifact counter-screen, luminescence | hit rate 50% among 1,200 | shares compounds with ARNT-TACC3 inh | AC50, µM (highest dose often 68 µM) | AID 651705;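 active = every separate test run was called active for a drop in luminescence, with AC50 within twice the top valid dose, actives reach about 71 µM in these data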
Of the large screens only hits and unclear results are named; the others gave an inactive call (follow-up assays come after a bar, where shown). Only some compounds are listed: those with a hit (about 2.1% of all), similar ones and a draw of the others.

O=C(CSc1nnc(CNC(=O)c2cccc(C(F)(F)F)c2)o1)NCC1CCCO1 (stereo not given)	none
O=C(O)C[C@@H]1CC[C@H](NC(=O)Nc2ccccc2)[C@H](CO)O1	none (no result: PvdQ inh)
O=C(COC(=O)C1CC1)NCCc1ccccc1	none (no result: Ecoli rRNA inh)
CNC[C@@H]1OCCCC[C@@H](C)Oc2ccc(NC(=O)Nc3cccc4ccccc34)cc2C(=O)N([C@H](C)CO)C[C@@H]1C	none (no result: ARNT-TACC3 inh, PvdQ inh, ERAP1 inh)
COC(=O)C1=COC(C)C2CN3CCc4c([nH]c5cc(OC)c(OC)cc45)C3CC12 (stereo not given)	ARNT-TACC3 inh 63 (no result: Ecoli rRNA inh, ERAP1 inh) | AlphaScreen ctr 71µM
CS(=O)(=O)Nc1ccc2c(c1)[C@@H]1C[C@H](CC(=O)NCc3cccnc3)O[C@@H](CO)[C@@H]1O2	none (no result: PvdQ inh)
CN(C)C(=O)CSc1cccc2cccnc12	ARNT-TACC3 inh 60.4 (no result: CFTR F508del cor, Ecoli rRNA inh, ERAP1 inh) | AlphaScreen ctr 15µM
CC(C)NC(=O)Nc1ccc2c(c1)C(=O)N([C@H](C)CO)C[C@H](C)[C@@H](CN(C)C(=O)Cc1ccccc1)OCCCC[C@H](C)O2	ARNT-TACC3 inh 97 (no result: PvdQ inh) | AlphaScreen ctr inactive
O=C(Nc1ccc(NC(=O)c2ccccc2Cl)cc1)c1cccnc1	none
N/C(=N\NS(=O)(=O)c1ccccc1Cl)c1ccccn1	ARNT-TACC3 inh 55 | AlphaScreen ctr inactive
Cc1noc(NS(=O)(=O)c2ccc(NC(=O)CSc3nc4c(cc3C#N)CCC4)cc2)c1C	none
C[C@@H]1CCCCO[C@@H](CN(C)C(=O)Nc2cccc3ccccc23)[C@H](C)CN([C@@H](C)CO)C(=O)c2cc(NS(=O)(=O)c3cn(C)cn3)ccc2O1	ARNT-TACC3 inh 55.3 (no result: PvdQ inh, ERAP1 inh) | AlphaScreen ctr 10.5µM
CC(C)NC(=O)N(C)C[C@H]1OCCCC[C@H](C)Oc2ccc(NC(=O)Nc3ccccc3)cc2C(=O)N([C@H](C)CO)C[C@@H]1C	ARNT-TACC3 inh 108 (no result: PvdQ inh) | AlphaScreen ctr inactive
CC(=O)NC(c1ccccc1)c1cc(Cl)c2cccnc2c1O (stereo not given)	none
CO[C@@H]1CN(C)C(=O)c2cc(NC(=O)c3cnccn3)ccc2OC[C@@H](C)NC[C@@H]1C	none (no result: PvdQ inh)
N#Cc1ccc(-c2ccc(C3[C@@H]4CN(C(=O)C5CCCC5)C[C@H]3N4)cc2)cc1 (stereo not given in full)	none (no result: ARNT-TACC3 inh, PvdQ inh)
CC(=O)c1cccc(NC(=O)N2CCCC2C(=O)NCc2ccccc2)c1 (stereo not given)	ARNT-TACC3 inh 21.5 (no result: CFTR F508del cor, Ecoli rRNA inh, ERAP1 inh) | AlphaScreen ctr inactive
Cc1ccc(NC(=O)c2cccnc2)cc1S(=O)(=O)N(C)C	none
c1ccc(CN2CCN(CCCNc3ccc4nnc(-c5ccccc5)n4n3)CC2)cc1	ARNT-TACC3 inh 56.7 (no result: CFTR F508del cor, Ecoli rRNA inh, ERAP1 inh) | AlphaScreen ctr 70.9µM
CCCC(=O)NC(c1ccc(N(C)C)cc1)c1ccc2cccnc2c1O (stereo not given)	ARNT-TACC3 inh 60, CFTR F508del cor 9.8 | AlphaScreen ctr 18µM
CC1OC(CC(=O)O)CC2=C1C(=O)c1c(O)cccc1C2=O (stereo not given)	ARNT-TACC3 inh 33.2 | AlphaScreen ctr inactive
Clc1ccc(OCc2nc(-c3ccccn3)n[nH]2)cc1	ARNT-TACC3 inh 66.3 (no result: CFTR F508del cor, Ecoli rRNA inh, ERAP1 inh) | AlphaScreen ctr 28.4µM
O=C(CN1C(=O)/C(=C\c2cccs2)SC1=S)Nc1cccc(C(=O)O)c1	ARNT-TACC3 inh 56.7 (no result: ERAP1 inh) | AlphaScreen ctr inactive
COCCN=c1scc(-c2ccco2)n1/N=C/c1ccc(O)c(O)c1O	ARNT-TACC3 inh 54.9 | AlphaScreen ctr 33.5µM
COc1ccccc1N1CCN(C(=O)c2ccco2)CC1	none
Cn1cnc(S(=O)(=O)N2C[C@@H](O)COC[C@H]3O[C@@H](CC(=O)NCc4cccc(F)c4)CC[C@@H]32)c1	none (no result: PvdQ inh)
C/C(=N\NC(=O)c1c[nH]c2ccccc12)c1ccc(C)o1	ARNT-TACC3 inh 62 (no result: CFTR F508del cor, Ecoli rRNA inh, ERAP1 inh) | AlphaScreen ctr 57µM
Cc1[nH][nH]c(=O)c1C(c1ccc(-c2ccccc2C(=O)O)o1)c1c(C)[nH][nH]c1=O	ARNT-TACC3 inh 54 | AlphaScreen ctr inactive
C[C@@H]1CN([C@@H](C)CO)C(=O)c2cc(NC(=O)CCC(F)(F)F)ccc2O[C@@H](C)CCCCO[C@H]1CN(C)S(=O)(=O)c1ccc(Cl)cc1	none (no result: PvdQ inh)
Cc1ccc(S(=O)(=O)N(C)C[C@@H]2OCCCC[C@@H](C)Oc3ccc(NC(=O)CCCN(C)C)cc3C(=O)N([C@@H](C)CO)C[C@H]2C)cc1	none (no result: PvdQ inh)
COc1ccc(N(C(C)=O)c2nc3ccccc3[nH]2)cc1	ARNT-TACC3 inh 53 | AlphaScreen ctr inactive

Source: PubChem
